Experiment [1] can be described thus: Validation of Assay for Modulators of Lamin A Splicing (AID 1459; active means well fitted curve in the direction sought with a large enough effect in the signal ratio; the % refers to the signal ratio;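 further: cells exposed to compound for two days before reading; 0% is about no effect; ratio rise marks activators and ratio drop marks inhibitors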). The essentials: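 Splicing correction is reported by an EGFP-containing lamin A minigene in stably transfected S3 HeLa cells, while DsRed2 controls for viability and nonspecific signal. Cells are exposed to compounds for 48 hrs before the GFP over RFP ratio is taken.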
Experiment [2] deals with DNA repair nuclease/redox regulator APEX1 (Homo sapiens) (UniProt P27695). Kind of experiment: qHTS Validation Assay for Inhibitors of the Human Apurinic/apyrimidinic Endonuclease 1 (APE1) (AID 1705;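 further: TAMRA fluorescence gain over two minutes as APE1 cuts a quenched THF abasic duplex; on the % scale 0 is the no-effect control and ±100 the full control effect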). The essentials:
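Endonuclease activity of human APE1 is followed as dequenching when the enzyme incises a tetrahydrofuran abasic site in a short duplex labelled 5'-TAMRA/3'-BHQ-2 (50 nM final), after 15 min enzyme–compound preincubation at room temperature.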

A short description of experiment [3]: Counterscreen for APE1 Inhibitors: Fluorescent Dye Displacement Validation Assay (AID 1707).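 Further: plate controls were ThO with dsDNA and no compound for no effect and ThO without dsDNA for full effect.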 Summed up: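 Counterscreen flags promiscuous DNA binders: compounds displacing ThO from duplex DNA (abasic THF site, 50 nM) reduce 540 nm emission (480 nm excitation). ThO 250 nM final; Tris-HCl pH 7.5 with NaCl, MgCl2 and Tween-20.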
Experiment [4] addresses Endonuclease 4 (Escherichia coli (strain K12)) (UniProt P0A6C1). As to the kind of experiment: Counterscreen for APE1 Inhibitors: qHTS Validation Assay for Inhibitors of Endonuclease IV (AID 1708). Further: on the % scale 0 is the no-effect control and ±100 the full control effect. Summed up: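 Conditions: 2 nM enzyme, 50 nM TAMRA/BHQ-2 substrate, pH 7.5 Tris buffer with 2 mM MgCl2, RT. Compound preincubation 15 min; readout three fluorescence reads 60 s apart, third-minus-first.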

Experiment [5] is described as follows: qHTS for differential inhibitors of proliferation of Plasmodium falciparum line D10 (AID 1877).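 Further: parasites grown with compound for 72 h before DNA staining.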 Further: potency means the concentration at half of the fitted maximal effect.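 On activity change, negative = inhibition: plate controls were vehicle wells for no effect and reference inhibitor wells for full effect.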
Experiment [6] has as its target ATP-dependent DNA helicase Q1 (Homo sapiens) (UniProt P46063). As to the kind of experiment: qHTS Validation Assay for Inhibitors of RecQ-Like Dna Helicase 1 (RECQ1) (AID 2353).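 Further: plate controls were DMSO vehicle for no effect and enzyme-free control for full effect.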 Summed up: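 RECQ1T1 50 nM; forked duplex (20 bp + 30-nt ss tails) 200 nM, ATP 2 mM final; pH 8.0, 2 mM MgCl2, 2.5 ug/ml poly(dI-dC); 15 min compound preincubation; discontinuous kinetic read over 2 h at RT.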

Experiment [7] is described as follows: Validation screen for inhibitors of Lassa infection (AID 463096; calls by dose curve; further: potency means the concentration at half of the fitted maximal effect).
Experiment [8] in a line: Quantitative high throughput screen for delayed death inhibitors of the malarial parasite plastid, 96 hour incubation (AID 488745). Further: nearly all actives have a fitted effect of over 70% in size. Further: potency means the concentration at half of the fitted maximal effect. The essentials:
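Readout is firefly luciferase luminescence from an integrated reporter in P. falciparum; lower signal marks inhibited growth. Cultures at 2% hematocrit and 0.1% parasitemia were treated with compound across two generations (96 h, 37 C, 5% CO2).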

Experiment [9] has as its target M-phase phosphoprotein 8 (Homo sapiens) (UniProt Q99549). As to the kind of experiment: qHTS Validation Assay for Inhibitors for MPP8 Chromodomain Interactions with Methylated Histone Tails (AID 488949). Further: nearly all actives have a fitted effect of over 55% in size. Further: potency means the concentration at half of the fitted maximal effect. Summed up: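 Disruption of the preformed MPP8–trimethyl-H3K9 peptide complex (both 50 nM, 30 min, RT) is measured after 30 min compound exposure, using AlphaScreen proximity beads; aurintricarboxylic acid titration serves as plate control.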

Experiment [10] concerns the target Thyrotropin receptor (Homo sapiens) (UniProt P16473). As to the kind of experiment: qHTS Assay for Antagonists of the Thyroid Stimulating Hormone Receptor (AID 488980). Further: 0% is about no effect. The essentials:
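Cells expressing human TSHR (HEK293) are dispensed in HBSS/HEPES containing 70 uM RO 20-1724, compound is added, then TSH at EC80 (4 nM final). Antibody in lysis buffer follows, 30 minutes at room temperature before HTRF detection.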

Experiment [11] deals with Galactokinase (Homo sapiens) (UniProt P51570). Kind of experiment: qHTS Validation Assay for Inhibitors of Human Galactokinase (GALK) (AID 493189). Further: 0% is about no effect. Summed up: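 Compounds were pin-transferred into ATP buffer, then GALK-galactose mix was added (final 5 nM enzyme, 100 uM galactose, 35 uM ATP). After 1 h at room temperature, remaining ATP was measured luminescently.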
Experiment [12] can be described thus: Validation screen for small molecules that induce DNA re-replication in SW480 colon adenocarcinoma cells (AID 504364). Further: 0% is about no effect. The essentials: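 Image-based qHTS: compounds were incubated with SW480 cells for 48 hr, nuclei stained with Hoechst, and per-nucleus fluorescence intensity scanned to flag cells with excess DNA content.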
Experiment [13] can be described thus: qHTS Assay for Lipid Storage Modulators (AID 1519; calls by dose curve). The settings on record: Drosophila S3 cells, BODIPY lipid droplet/cell ratio, laser cytometry, cells loaded with oleic acid; for activity change, negative = inhibition: at 57.5 µM (top of the series). Summed up:
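Cells seeded at 5,000 per well were treated with compounds over a concentration series and loaded with oleic acid (400 uM, as added). Lipid droplet fluorescence (488 nm excitation, 500-530 nm channel) was read by laser-scanning cytometry and normalized to 20 uM Triacsin C.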

The target in experiment [14] is Ferritin light chain (Equus caballus) (UniProt P02791). Kind of experiment: qHTS Validation Assay for Identification of Novel General Anesthetics (AID 2323). Further: on the % scale 0 is the no-effect control and ±100 the full control effect. Summed up: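 Apoferritin from horse spleen (10 uM) was mixed with 1-aminoanthracene at 50% saturation in PBS, then compounds were added. After 10 min at room temperature, fluorescence was read (ex 380 nm, em 535 nm) and normalized to free-probe and complex controls.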

Experiment [15] has as its target Transient receptor potential cation channel subfamily V member 1 (Homo sapiens) (UniProt Q8NER1). Kind of experiment: HTS Assay for Compounds that Act as Enhancers of the Vanilloid Receptor 1 (AID 488979). Further: 0% is about no effect. The essentials: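 TRPV1 cells loaded with Fluo-8 calcium dye; compound added and Ca2+ signal (ex 480/em 520 nm) followed 3 min, then capsaicin at EC20 added and read 2 more min to detect enhancement.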

Experiment [16] can be described thus: Cytotoxicity counterscreen for inhibitors of SARS-CoV-2 cell entry (AID 1645845; calls by dose curve; further: on the % scale 0 is the no-effect control and ±100 the full control effect; nearly all actives have a fitted effect of over 50% in size). As to conditions: outcome: dose series up to 57.1 µM unless noted. The essentials: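 Counterscreen run in the same HEK293-ACE2 line as the pseudotyped-particle entry assay, without particles. Viability after 48 h at 37 C was read as ATP luminescence, scaled between cell-containing and cell-free wells.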

Experiment [17] is described as follows: Primary qHTS for inhibitors of SARS-S pseudo-typed particle cell entry (AID 1479145; calls by dose curve; further: nearly all actives have a fitted effect of over 45% in size). As to conditions: outcome: dose series up to 57.1 µM unless noted.
Experiment [18] in a line: Primary qHTS for Huh7 cytotoxicity: counterscreen for inhibitors of MERS-S pseudotyped particle cell entry (AID 1479147; calls by dose curve; further: on the % scale 0 is the no-effect control and ±100 the full control effect). The settings on record: outcome: dose series up to 57.1 µM unless noted.
Experiment [19] in a line: Primary qHTS for inhibitors of MERS-S pseudo-typed particle cell entry (AID 1479149; calls by dose curve; further: nearly all actives have a fitted effect of over 60% in size). The settings on record: outcome: dose series up to 57.1 µM unless noted.
Experiment [20] is described as follows: Primary qHTS for Vero E6 cytotoxicity: counterscreen for inhibitors of SARS-S pseudo-typed particle cell entry (AID 1479150; calls by dose curve). As to conditions: outcome: dose series up to 57.1 µM unless noted.
Setting [21] is: measured here: cell count channel max response.
[22] abbreviates: measured here: lipid channel max response.

Values joined by “and” are separate entries in the source; they are usually repeats but may differ in a detail not shown here. Identical values can stand only once. Inconclusive results are not listed. Active and inactive are the calls of the source. Unless noted, the call rests on the fitted dose curve; in most records, active means well fitted curve in the direction sought with a large enough effect; inconclusive means small, poorly fitted or top-dose-only effect, or another doubt; inactive means no such curve, though single readings can be large; an effect the other way counts as inactive or inconclusive.

Ferritin light chain (Equus caballus), sequence (P02791 2-175 limits assumed): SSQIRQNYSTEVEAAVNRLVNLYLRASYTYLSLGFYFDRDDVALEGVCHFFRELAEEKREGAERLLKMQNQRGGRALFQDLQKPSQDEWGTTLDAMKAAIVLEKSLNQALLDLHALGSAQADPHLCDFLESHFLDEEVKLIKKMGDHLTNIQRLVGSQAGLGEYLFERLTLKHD
DNA repair nuclease/redox regulator APEX1 (Homo sapiens), sequence (P27695 whole entry, looked up): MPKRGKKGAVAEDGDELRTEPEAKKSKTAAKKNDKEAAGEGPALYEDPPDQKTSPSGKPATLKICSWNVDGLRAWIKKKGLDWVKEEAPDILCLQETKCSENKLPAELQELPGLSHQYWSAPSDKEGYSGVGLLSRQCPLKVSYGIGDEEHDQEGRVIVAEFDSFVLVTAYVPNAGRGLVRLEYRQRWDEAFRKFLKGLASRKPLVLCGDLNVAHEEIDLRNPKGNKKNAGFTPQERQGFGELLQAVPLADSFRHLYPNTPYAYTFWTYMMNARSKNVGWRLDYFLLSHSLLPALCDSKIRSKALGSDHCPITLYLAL
Transient receptor potential cation channel subfamily V member 1 (Homo sapiens), sequence (Q8NER1 whole entry, looked up): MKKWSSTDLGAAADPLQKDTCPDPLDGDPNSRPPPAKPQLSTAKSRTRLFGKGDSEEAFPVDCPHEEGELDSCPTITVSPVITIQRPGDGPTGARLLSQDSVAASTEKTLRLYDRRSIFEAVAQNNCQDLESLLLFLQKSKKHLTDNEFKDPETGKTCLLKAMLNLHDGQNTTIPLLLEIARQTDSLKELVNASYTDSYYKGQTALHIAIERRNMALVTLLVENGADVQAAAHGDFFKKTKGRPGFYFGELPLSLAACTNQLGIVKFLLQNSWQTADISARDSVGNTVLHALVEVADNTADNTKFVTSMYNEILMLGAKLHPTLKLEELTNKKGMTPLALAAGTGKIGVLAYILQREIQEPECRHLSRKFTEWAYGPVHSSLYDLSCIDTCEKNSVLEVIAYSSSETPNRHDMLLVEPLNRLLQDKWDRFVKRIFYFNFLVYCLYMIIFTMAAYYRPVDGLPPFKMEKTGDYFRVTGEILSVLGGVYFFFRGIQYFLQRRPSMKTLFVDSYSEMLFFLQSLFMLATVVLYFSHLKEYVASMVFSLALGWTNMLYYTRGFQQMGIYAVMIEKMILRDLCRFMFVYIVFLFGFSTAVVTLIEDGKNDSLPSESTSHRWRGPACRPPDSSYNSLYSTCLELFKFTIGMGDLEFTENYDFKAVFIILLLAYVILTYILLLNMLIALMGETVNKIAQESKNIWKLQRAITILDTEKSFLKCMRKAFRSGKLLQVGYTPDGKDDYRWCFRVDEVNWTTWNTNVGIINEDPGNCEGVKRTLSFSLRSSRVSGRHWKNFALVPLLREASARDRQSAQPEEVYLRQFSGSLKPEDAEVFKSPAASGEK
M-phase phosphoprotein 8 (Homo sapiens), sequence (Q99549 whole entry, looked up): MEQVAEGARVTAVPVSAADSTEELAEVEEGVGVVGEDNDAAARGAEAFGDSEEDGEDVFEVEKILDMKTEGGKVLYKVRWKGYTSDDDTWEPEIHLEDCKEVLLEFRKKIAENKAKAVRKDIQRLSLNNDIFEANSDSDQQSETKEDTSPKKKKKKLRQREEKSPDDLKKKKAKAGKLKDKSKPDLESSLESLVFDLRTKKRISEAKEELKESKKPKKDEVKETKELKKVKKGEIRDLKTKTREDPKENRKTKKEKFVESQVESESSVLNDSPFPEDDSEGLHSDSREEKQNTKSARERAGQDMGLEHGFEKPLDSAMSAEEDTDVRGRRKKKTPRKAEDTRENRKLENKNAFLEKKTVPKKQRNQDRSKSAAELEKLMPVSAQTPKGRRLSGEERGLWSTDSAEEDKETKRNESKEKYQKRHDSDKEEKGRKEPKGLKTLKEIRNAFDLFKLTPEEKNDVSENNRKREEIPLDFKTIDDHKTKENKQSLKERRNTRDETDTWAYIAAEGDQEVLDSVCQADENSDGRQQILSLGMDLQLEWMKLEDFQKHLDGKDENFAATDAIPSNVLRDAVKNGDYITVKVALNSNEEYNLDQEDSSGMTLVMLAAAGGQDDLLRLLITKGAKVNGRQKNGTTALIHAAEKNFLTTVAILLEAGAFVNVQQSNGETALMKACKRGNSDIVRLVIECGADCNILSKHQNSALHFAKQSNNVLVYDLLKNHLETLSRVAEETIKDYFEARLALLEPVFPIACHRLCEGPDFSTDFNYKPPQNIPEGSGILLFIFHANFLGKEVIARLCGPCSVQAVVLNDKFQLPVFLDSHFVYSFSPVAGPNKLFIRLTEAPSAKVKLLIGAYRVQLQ
Galactokinase (Homo sapiens), sequence (P51570 whole entry, looked up): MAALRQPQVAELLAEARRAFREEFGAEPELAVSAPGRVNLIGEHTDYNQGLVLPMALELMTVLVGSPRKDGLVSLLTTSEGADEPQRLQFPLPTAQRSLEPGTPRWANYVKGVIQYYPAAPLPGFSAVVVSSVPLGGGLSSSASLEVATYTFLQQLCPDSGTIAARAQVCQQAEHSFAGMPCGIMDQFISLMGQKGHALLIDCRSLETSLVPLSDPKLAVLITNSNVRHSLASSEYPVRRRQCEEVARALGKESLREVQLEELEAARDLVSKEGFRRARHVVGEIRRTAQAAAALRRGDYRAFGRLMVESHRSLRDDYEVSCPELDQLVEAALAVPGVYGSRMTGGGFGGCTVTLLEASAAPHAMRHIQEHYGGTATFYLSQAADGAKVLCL
ATP-dependent DNA helicase Q1 (Homo sapiens), sequence (P46063 whole entry, looked up): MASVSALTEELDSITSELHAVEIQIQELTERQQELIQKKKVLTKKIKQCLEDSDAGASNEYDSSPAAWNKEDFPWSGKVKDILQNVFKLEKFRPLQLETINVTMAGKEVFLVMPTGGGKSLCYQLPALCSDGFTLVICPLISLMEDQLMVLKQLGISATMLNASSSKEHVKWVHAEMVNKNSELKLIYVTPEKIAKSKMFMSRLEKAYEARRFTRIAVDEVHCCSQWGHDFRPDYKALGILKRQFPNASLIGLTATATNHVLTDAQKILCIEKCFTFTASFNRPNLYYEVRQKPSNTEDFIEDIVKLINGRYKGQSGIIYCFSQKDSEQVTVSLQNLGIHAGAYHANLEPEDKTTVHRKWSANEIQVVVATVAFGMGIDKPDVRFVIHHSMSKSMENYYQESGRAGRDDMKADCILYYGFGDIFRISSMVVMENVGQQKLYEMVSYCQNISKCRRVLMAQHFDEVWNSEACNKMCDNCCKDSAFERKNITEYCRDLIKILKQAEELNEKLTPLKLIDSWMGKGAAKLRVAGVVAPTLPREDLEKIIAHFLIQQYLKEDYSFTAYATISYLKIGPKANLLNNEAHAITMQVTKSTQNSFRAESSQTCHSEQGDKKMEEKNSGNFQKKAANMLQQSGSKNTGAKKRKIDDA
Thyrotropin receptor (Homo sapiens), sequence (P16473 whole entry, looked up): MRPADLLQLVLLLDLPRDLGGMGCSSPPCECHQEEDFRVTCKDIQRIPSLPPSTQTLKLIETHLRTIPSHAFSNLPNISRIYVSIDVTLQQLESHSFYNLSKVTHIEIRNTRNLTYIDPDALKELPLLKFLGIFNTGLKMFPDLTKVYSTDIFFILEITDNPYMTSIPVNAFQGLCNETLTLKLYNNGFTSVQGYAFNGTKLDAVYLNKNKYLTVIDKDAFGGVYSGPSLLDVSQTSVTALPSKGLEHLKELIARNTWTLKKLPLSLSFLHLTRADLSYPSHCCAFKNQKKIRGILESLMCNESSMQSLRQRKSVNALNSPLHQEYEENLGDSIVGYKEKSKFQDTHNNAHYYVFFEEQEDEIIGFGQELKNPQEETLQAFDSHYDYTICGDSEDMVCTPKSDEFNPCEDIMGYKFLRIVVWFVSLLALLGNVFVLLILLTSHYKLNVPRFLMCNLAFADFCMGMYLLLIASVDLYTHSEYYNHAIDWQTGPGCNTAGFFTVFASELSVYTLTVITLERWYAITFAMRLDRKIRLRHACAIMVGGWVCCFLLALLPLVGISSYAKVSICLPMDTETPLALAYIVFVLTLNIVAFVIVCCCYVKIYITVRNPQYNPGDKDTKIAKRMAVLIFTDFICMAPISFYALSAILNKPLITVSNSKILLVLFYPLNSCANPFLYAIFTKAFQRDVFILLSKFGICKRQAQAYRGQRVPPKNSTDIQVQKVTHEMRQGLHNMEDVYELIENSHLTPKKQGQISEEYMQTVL

In the case of `CCCCN1C2CCC1CC(OC(c1ccc(F)cc1)c1ccc(F)cc1)C2` (stereo not given), the compound was called inactive in [1], in experiment [3], in [6], in experiment [10], in experiment [11] and in [12]. Further, the Potency result in [2], in [4] and in [9] was “inactive” in each case. Further, the Potency in experiment [5] is 2.24 µM (active); in experiment [7], 10 µM (active); in experiment [8], 1.85 µM (active).
`C[N+]1(C)C2CC(OC(=O)C(CO)c3ccccc3)CC1C1OC12` (stereo not given): the compound was called inactive in experiment [1], in [3], in experiment [6], in experiment [15], in experiment [10] and in experiment [11]. Also, the call in [12] was inactive. In experiment [13], the activity change, negative = inhibition is 0.686% (inactive) and -2.43% (inactive). Moreover, the max response in [13] (setting [21]) was 53.9% and -15.4%; in experiment [13] (setting [22]) it was 52.9% and -17%. Also, the Potency entry in experiment [2], in experiment [4], in [5], in experiment [14], in experiment [7] and in experiment [8] was “inactive” each time. Also, the Potency result in [9] is “inactive”.
Consider `C/C1=C/C[C@@H](/C(C)=C/c2csc(C)n2)OC(=O)C[C@H](O)C(C)(C)C(=O)[C@H](C)[C@@H](O)[C@@H](C)CCC1`, for which, in experiment [16], the Potency result is “inactive”.
Turning to `C=C/C=C\CC1=C(C)[C@@H](OC(=O)[C@H]2[C@H](C=C(C)C)C2(C)C)CC1=O`, the Potency result in [17], in experiment [18], in [19] and in experiment [20] was “inactive” each time.
Consider `CC1Cc2cc3c(cc2C(c2ccc(N)cc2)=NN1)OCO3` (stereo not given), for which the compound was classed as inactive in [1], in experiment [3], in [6], in experiment [15], in experiment [10] and in experiment [11]. Moreover, the result in [12] was inactive. The activity change, negative = inhibition in experiment [13] was 1.87% (inactive). For the same compound, the max response in [13] (setting [21]) worked out at 56.1%; in experiment [13] (setting [22]), 60.1%. Further, the Potency result in experiment [2], in experiment [4], in experiment [5], in experiment [14], in experiment [7] and in [8] was “inactive” throughout. The Potency in experiment [9] was 56.2 µM (active).
Turning to `C[C@H]1C2Cc3ccc(O)cc3[C@]1(C)CCN2CC1CC1`, the compound was called inactive in experiment [1], in experiment [3], in [6], in experiment [15], in experiment [10] and in [11]. Moreover, the outcome in [12] was inactive. For the same compound, the Potency result in experiment [2], in experiment [4], in experiment [5], in experiment [14], in experiment [7] and in experiment [8] was “inactive” in each case. Besides, in experiment [9], the Potency result was “inactive”.
Take `CC[C@@H](CO)NC(=O)[C@H]1C=C2c3cccc4c3c(cn4C)C[C@H]2N(C)C1`: the compound was classed as inactive in experiment [1], in experiment [6], in experiment [15], in experiment [11] and in [12]. Moreover, the activity change, negative = inhibition in experiment [13] is 2.02% (inactive). Further, the results for the max response in experiment [13] (setting [21]) and in experiment [13] (setting [22]) were 18.8% and 22.3%, respectively. Further, the Potency result in experiment [4], in experiment [14] and in [9] was “inactive” in each case.
As to `COCC(=O)Nc1cc(Sc2ccccc2)ccc1N=C(NC(=O)OC)NC(=O)OC`, the Potency entry in [17], in [18], in experiment [19] and in experiment [20] was “inactive” in each case.

For the origin of these results see PubChem BioAssay (NCATS).
